HPGD block: blocks human HPGD enzyme activity. P15428. purified HPGD, NADH fluorescence kinetic, PGE2 substrate. Potency, µM, for the others: at the top dose activity change, negative = inhibition, most hits filed as inhibitors. 4.3% of 150,000 active; active = well fitted inhibition curve with a large enough effect, not every such curve was filed as active; inconclusive = small, poorly fitted or top-dose-only effect, or another doubt; inactive = no such curve, though single readings can be large or run the other way; note: potency is the fitted concentration of half-maximal effect
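NADH formation kinetics: reaction with 30 uM PGE2 and 1 mM NAD+ (final), 20 nM enzyme, Tris-HCl pH 8 with Tween 20, after 15 min compound preincubation at room temperature. Fluorescence change, last versus first of five reads.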
ALDH1A1 block: inhibitors of human aldehyde dehydrogenase 1A1 | Purified ALDH1A1, NADH fluorescence, propionaldehyde substrate | AID 1030 | P00352 | 7.3% of 220,000 active | Potency, µM (doses to about 75.3 µM), for the others: at the highest dose activity, negative = inhibition, usual class: inhibitors; active = well fitted inhibition curve with a large enough effect, not every such curve was filed as active; inconclusive = small, poorly fitted or top-dose-only effect, or another doubt; inactive = no such curve, though single readings can be large or run the other way;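 note: potency is the fitted concentration of half-maximal effect; plate controls were no enzyme wells and a reference inhibitor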
Target sequence (P00352 whole entry, looked up): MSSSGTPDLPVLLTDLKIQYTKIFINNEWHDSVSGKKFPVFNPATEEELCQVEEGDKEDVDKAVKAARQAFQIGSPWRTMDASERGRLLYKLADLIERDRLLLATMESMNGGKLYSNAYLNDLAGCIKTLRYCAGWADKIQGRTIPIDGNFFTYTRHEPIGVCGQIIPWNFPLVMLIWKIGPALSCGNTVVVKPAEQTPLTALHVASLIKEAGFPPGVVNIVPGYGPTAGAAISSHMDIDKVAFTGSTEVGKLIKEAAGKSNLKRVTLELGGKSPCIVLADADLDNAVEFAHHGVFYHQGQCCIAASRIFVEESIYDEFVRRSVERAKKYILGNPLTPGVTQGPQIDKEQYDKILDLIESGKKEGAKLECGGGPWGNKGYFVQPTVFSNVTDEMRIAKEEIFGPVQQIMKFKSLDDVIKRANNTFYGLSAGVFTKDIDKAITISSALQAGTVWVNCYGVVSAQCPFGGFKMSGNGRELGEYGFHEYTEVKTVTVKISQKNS
IMPase Li cell: cell-permeable IMPase inhibitors with lithium potentiation. AID 1457. Potency, µM (titrated, usually from 59.4 µM), for the others: top-dose activity, negative = IMPase inhibition, hits mostly inhibitors. CHO-M1 cells, IP1 TR-FRET (IP-One), carbachol + lithium. 0.35% of 210,000 active;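 note: IP1 builds up when IMPase is blocked and the TR-FRET signal falls; potency is the fitted concentration of half-maximal effect; plate controls were basal vehicle for no effect and high inhibitor control for full effect; nearly all actives have a fitted effect of over 50% in size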
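IP1 accumulation measured by competitive TR-FRET in lysed CHO-M1 cells after 30 min compound exposure at 37C, with a small lithium addition to potentiate weak responses. Hill-equation AC50 from ratio and donor-channel data.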
PNC inhibitor: blocks assembly of the perinucleolar compartment | PC3M PTB-GFP, PNC prevalence imaging, 16 h; hits give low values | activity change (PNC), negative = inhibition, % at 10 µM | 3.1% of 140,000 active | AID 2417;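 active = readout at or below -70, meaning at least 70% loss of cells showing the perinucleolar compartment, a nuclear body marking cancer cells; inconclusive = readout between -30 and a set limit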;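 note: plate controls were DMSO wells for no effect and camptothecin positive control wells for full effect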
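PC3M cells stably expressing PTB-GFP, 750–1000 cells/well, treated 16 h at 37 °C with compound (23 nl of library stock), in duplicate. After paraformaldehyde fixation and Hoechst stain, imaged at 20x; PNC prevalence scored by image analysis.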
ALOX12 inhib: inhibitors of human 12-lipoxygenase (ALOX12). purified 12-hLO, xylenol orange hydroperoxide absorbance. Potency, µM (doses to about 57.1 µM), without a hit: at the highest dose activity change, negative = inhibition, actives largely listed as inhibitors. AID 1452. 0.12% of 150,000 active. P18054; note: potency is the fitted concentration of half-maximal effect; nearly all actives have a fitted effect of over 55% in size
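Hydroperoxide output read as Fe(III)-xylenol orange absorbance, 573-to-405 nm ratio, after 30 min reaction with 40 uM arachidonic acid. Enzyme: 150 nM purified human 12hLO, 15 min compound preincubation; 25 mM Hepes pH 7.0, room temperature.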
IMPase inh: membrane-permeable compound that blocks inositol monophosphatase; CHO-M1 cells, IP1 accumulation, HTRF TR-FRET ratio; inhibition (IP1 accumulation), % at 46.1 µM; 120,000 tested, under 10 active; active = well fitted curve in the direction sought with a large enough effect in the signal ratio, not every such curve was filed as active; inconclusive = small, poorly fitted or top-dose-only effect, or a change in a side signal; inactive = no such curve, though single readings can be large or run the other way; the % refers to the signal ratio;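 note: cells stimulated with carbachol in lithium chloride buffer; plate controls were DMSO basal wells for no effect and reference inhibitor wells for full effect; higher means more IMPase inhibition seen as more IP1 and lower FRET ratio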
Target sequence (P97697 whole entry, looked up): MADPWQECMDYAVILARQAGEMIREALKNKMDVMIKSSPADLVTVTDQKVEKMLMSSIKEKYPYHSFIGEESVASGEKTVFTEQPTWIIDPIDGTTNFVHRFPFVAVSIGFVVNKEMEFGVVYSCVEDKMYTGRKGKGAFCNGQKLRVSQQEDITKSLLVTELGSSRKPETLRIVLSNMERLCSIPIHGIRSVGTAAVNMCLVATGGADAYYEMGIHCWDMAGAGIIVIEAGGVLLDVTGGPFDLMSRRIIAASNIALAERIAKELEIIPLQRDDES
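Seeded CHO-M1 cells were dosed with compound at up to 46 uM, stimulated with carbachol for 30 min, then lysed in IP-One detection reagents. Higher IP1 lowers the TR-FRET signal.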
Active calls of the source: *; u = inconclusive; x = no result given; [ ] = dose if it differs, or a comment. A selection: hits, their analogues and other compounds. The true share with any hit is near 11%. Unless noted, calls come from the whole dose curve; as a rule, active = well fitted curve in the direction sought with a large enough effect; inconclusive = small, poorly fitted or top-dose-only effect, or another doubt; inactive = no such curve, though single readings can be large; an effect the other way counts as inactive or inconclusive. Unless noted, % is set by controls: 0 for no effect and ±100 for the full control effect.

SMILES | HPGD block | ALDH1A1 block | IMPase Li cell | PNC inhibitor | ALOX12 inhib | IMPase inh
COc1ccc(-n2c(C)nc3cc(C(=O)NCc4ccco4)ccc32)cc1 | 8.91µM* | u | 6.9%[38.3 µM] | 16.5 | -7.3% | 5.5
O=C(NCC1(c2ccccc2)CCCC1)C(=O)NCC1(c2ccccc2)CCCC1 | -5.6% | 0.4% | -3.0% | -9.4 | 0.0% | 4.8
Cc1ccc2cc(C3CC(c4ccco4)=NN3S(C)(=O)=O)c(Cl)nc2c1 (stereo unspecified) | x | 17.8µM* | x | x | x | x
COc1ccc(NC(=O)CN2CCN(S(=O)(=O)c3ccc(Cl)cc3)CC2)cc1 | -3.2% | 18.9µM* | 27.6%[38.3 µM] | 51.2 | -16.2% | u
COC(=O)c1ccccc1NC(=O)C1CC(=O)N(c2ccc(C)c(C)c2)C1 (stereo unspecified) | -10.5% | 17.8µM* | 25.3%[38.3 µM] | u | -11.2% | -7.1
COc1ccc(-c2nc(=S)[nH][nH]2)cc1OC | x | u | 0.7% | x | x | x
CC(C)=CCC/C(C)=C/CO/N=C1/C[C@@H](O)[C@@H](O)[C@@H]2[C@@H]3C(=O)N(Cc4ccccc4)C(=O)[C@H]3CC[C@H]12 | x | 1.5%[13.5 µM] | x | x | x | x
Cc1ccc(NC(=S)NNc2ncc(C(F)(F)F)cc2Cl)c(C)c1 | -16.5% | u | 19.6%[38.3 µM] | 6.6 | -19.9% | 4.2
Cc1cc(NC(=O)CSc2nnc(-c3ccncc3)n2N)ccc1Br | -12.0% | u | -1.8%[38.3 µM] | -88.9* | -1.0% | -6.7
Cc1c(C(=O)N2CCCC2)nnn1-c1nonc1N | -29.8% | 25.1µM* | -6.5% | 6.1 | 5.0% | 17.6
Cc1cccc(O)c1 | -5.0% | 10.4% | -2.5% | x | -2.6%[0.00818 µM] | x
CC(C)(C)c1ccc(S(=O)(=O)N2CCC(CO)(CC3CCCCO3)CC2)cc1 (stereo unspecified) | x | 0.316µM* | 34.7% | x | x | x
O=C(Nc1cccc(-c2nc3ccccc3o2)c1)C(F)(F)F | x | x | x | x | x | -2.9
Cc1ccc(C2C(C#N)=C(N)Oc3cc4c(cc32)OCO4)cc1 (stereo unspecified) | -21.9% | u | 31.1%[38.3 µM] | u | -25.4% | 4.4
COc1ccc(OCc2nnc3n2N=C(c2ccc(OC)cc2)CS3)cc1 | -29.8% | u | 16.3%[38.3 µM] | 4.3 | 4.3% | -2.1
COC(=O)c1sc(S(=O)(=O)NCC(=O)O)c(C(=O)OC)c1C | x | -2.7% | -14.4% | x | x | x
O=Cc1ccc(OC(=O)c2cc(Cl)nc3ccccc23)cc1 | -29.6% | 14.1µM* | -3.4% | -10.7 | -1.7% | x
O=C(CN1CCC(NC(=O)c2ccco2)CC1)Nc1ccccc1[N+](=O)[O-] | x | 22.4µM* | 0.6% | x | x | x
COc1ccc(C2=CC(c3sccc3C)n3nnnc3N2)cc1 (stereo unspecified) | -16.4% | 2µM* | 11.4%[38.3 µM] | 69.1 | -9.6% | 2.5
Cc1cc2n(n1)SC(Nc1ccc(F)cc1)N2 (stereo unspecified) | -12.5% | 28.2µM* | 10.5% | 37.4 | -28.4% | u
Cc1c(Br)c([N+](=O)[O-])nn1CC(=O)Nc1ccc(Cc2ccncc2)cc1 | -18.2% | u | 24.0% | -93.1* | 0.3% | x
CCCOc1ccc(N2C(=O)CC(N3CCCC(C(=O)N4CCCC4)C3)C2=O)cc1 (stereo unspecified) | -12.2% | 17.8µM* | 9.1%[38.3 µM] | u | -2.7% | -8.2
c1cncc(N=c2scc(-c3cccc4ccccc34)n2CCCn2ccnc2)c1 | -21.5% | u | 16.2% | -92.5* | -0.2% | x
CC(C)(CCC(C)(C)c1ccccc1)c1ccccc1 | -2.3% | 11.3%[13.5 µM] | 12.9% | x | 1.8%[11.4 µM] | x
CCCCCOC(=O)c1ccc(Nc2nc(C(=O)OCC)nc3ccccc23)cc1 | x | x | x | x | x | -8.0
SMILES | HPGD block | ALDH1A1 block | IMPase Li cell | PNC inhibitor | ALOX12 inhib | IMPase inh
O=C(c1csnn1)N1CCC2(CCCN(c3ccncc3)C2)CC1 | -12.1% | -10.5% | 24.7% | x | -1.0% | x
Cc1cc(Cl)ccc1NC(=O)CCC(=O)O | 4.4% | 2.1% | -2.9% | -83.5* | -0.3% | x
CO/N=C\CC(=O)Nc1ccc(Cl)cc1Cl | x | 12.9% | 2.8% | x | x | x
CCOC(=O)C1=C(c2ccccc2)OC(N)=C(C#N)C1c1ccc(Br)s1 (stereo unspecified) | -14.5% | -4.1% | 1.4% | -17.0 | -4.8% | 11.3
COc1ccc(C2C(C(=O)N3CCCC3)c3cc(OC)c(OC)cc3C(=O)N2C)cc1 (stereo unspecified) | -3.8% | 4.4% | 30.7%[38.3 µM] | 4.3 | 5.1% | 2.2
O=C(c1cc(N2C(=O)C3C4CCC(C4)C3C2=O)ccc1Cl)N1CCN(c2ccccc2F)CC1 (stereo unspecified) | -2.7% | -2.3% | 9.5% | -119.3* | 1.2% | -0.9
Cn1c(CN2CCCCC2)nc2cc([N+](=O)[O-])ccc21 | x | 11.2µM* | 0.6% | x | x | x
CCN=c1sc(C(=O)NCCc2ccccc2)cc(=O)n1CC | -11.6% | 6.31µM* | 5.8%[38.3 µM] | 21.8 | -14.6% | -12.3
COc1ccc(CNC(=S)Nc2ccc(S(N)(=O)=O)cc2)cc1 | x | 28.2µM* | 7.8% | x | x | x
Cc1cc(C(=O)COC(=O)c2ccc[nH]c2=O)c(C)n1-c1ccc(Br)cc1 | -12.3% | -3.3% | -10.8% | u | -0.8% | x
N[C@H](CC(=O)O)C(=O)O | -6.6% | 15.6% | 2.2% | x | 0.1% | -0.1
COc1ccc(Cl)cc1C(=O)Nc1sc2c(c1C(=O)OC(C)C)CCCC2 | x | x | x | x | x | -5.9
CCCC(c1nnnn1Cc1ccco1)N1CCC(C(N)=O)CC1 (stereo unspecified) | 2.8% | 3.55µM* | 9.6%[38.3 µM] | -25.9 | 0.1% | 11.5
COc1ccc(S(=O)(=O)NCCSCc2ccccc2C)cc1Br | 28.2µM* | 25.1µM* | 1.1%[38.3 µM] | 5.8 | -12.8% | 1.0
Cc1occc1C(=O)Nc1ccc2c(c1)OCCO2 | 15.8µM* | 12.6µM* | 12.7%[38.3 µM] | -8.7 | -1.1% | u
C[C@]12C[C@H](O)C3[C@@H](CCC4=CC(=O)CC[C@@]43C)[C@@H]1CC[C@@H]2C(=O)CO (stereo partly specified) | -1.4% | -8.6% | 1.9% | x | x | x
Cc1cccc(C)c1OCc1nc2ccccc2c(=O)n1/N=C/c1c[nH]c2ccccc12 | x | -7.6% | x | u | -5.7% | 2.1
CN(C)CCO[C@](C)(c1ccccc1)c1ccccn1 | -6.4% | 4.1%[20.9 µM] | 6.9% | x | 1.9%[25.6 µM] | 11.3[20.6 µM]
COC(=O)c1c(N2C(=O)[C@H]3[C@@H](C2=O)[C@]2(C(=O)Nc4ccc(C)cc42)N2CCC[C@@H]32)sc(C)c1C | x | 2.0% | -1.9% | x | x | x
